Only some compounds are listed: those with a hit (about 22% of all), similar ones and a draw of the others.
Pf growth 96h = Primary qHTS for delayed death inhibitors of the malarial parasite plastid, 96 hour incubation; P. falciparum luciferase reporter growth, 96 h; AID 504834, 2011; Potency, µM (doses to about 28.7 µM), usual class: inhibitors; 320,000 tested, 6.9% active
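96 h incubation, 37 C, 5% CO2, of luciferase-reporter P. falciparum-infected RBCs (2% hematocrit, 0.05% parasitemia final) with test compounds; endpoint luminescence.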
Shiga inhibitor = A qHTS for Small Molecule Inhibitors of Shiga Toxin; Vero cells, Shiga toxin protein synthesis inhibition reporter; inhibition, % at 38.7 µM; 290,000 tested, 9.2% active; AID 2315, 2010; in the data active means inhibition mostly above about 28%, no sharp cut-off; inactive means mostly below about 43%
Pf growth 48h = Primary qHTS for delayed death inhibitors of the malarial parasite plastid, 48 hour incubation. P. falciparum luciferase growth in erythrocytes, 48 h. AID 504832, 2011. 310,000 tested, 5.9% active. Potency, µM (series often up to 28.7 µM), most hits filed as inhibitors
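In quantitative HTS format, infected erythrocytes bearing luciferase-reporter parasites were treated for a single generation at 37 C. Luminescence after adding detection reagent served as the growth measure.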
LmPK inh = qHTS Assay for Inhibitors of Leishmania Mexicana Pyruvate Kinase (LmPK). Q27686. purified LmPK, Kinase-Glo ATP luminescence, 1 h. 290,000 tested, 0.37% active. Potency, µM (highest dose often 57.5 µM), most hits filed as inhibitors
Target sequence (Q27686 whole entry, looked up): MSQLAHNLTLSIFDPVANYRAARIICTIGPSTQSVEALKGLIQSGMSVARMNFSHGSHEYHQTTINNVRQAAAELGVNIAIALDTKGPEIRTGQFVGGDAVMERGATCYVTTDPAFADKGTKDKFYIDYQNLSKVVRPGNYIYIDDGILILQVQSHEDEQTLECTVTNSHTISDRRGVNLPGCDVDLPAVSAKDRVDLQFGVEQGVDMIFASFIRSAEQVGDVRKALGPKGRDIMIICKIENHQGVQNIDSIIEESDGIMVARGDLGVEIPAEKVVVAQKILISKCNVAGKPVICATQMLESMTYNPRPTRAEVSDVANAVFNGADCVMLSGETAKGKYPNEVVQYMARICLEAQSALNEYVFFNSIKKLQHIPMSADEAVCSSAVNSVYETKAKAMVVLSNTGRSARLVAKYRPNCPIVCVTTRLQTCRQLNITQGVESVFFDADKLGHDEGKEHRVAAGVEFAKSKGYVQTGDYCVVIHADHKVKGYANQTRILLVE
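Purified LmPK (0.1 nM) converted ADP (0.1 mM) to ATP with PEP (0.5 mM) in imidazole buffer pH 7.2 with KCl and MgCl2, 1 h at room temperature. ATP was read by Kinase-Glo luminescence; data normalized to uninhibited and no-enzyme controls.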
CHX counter = Cycloheximide Counterscreen for Small Molecule Inhibitors of Shiga Toxin. cell reporter, cycloheximide protein synthesis inhibition counterscreen. max response, %. 300,000 tested, 12% active. AID 2314, 2010; in the data active means max response mostly above about 13%, no sharp cut-off; inactive means mostly below about 14%; further: read at 38.3 µM for the half of the compounds with a filed dose
Large screens that a line does not name were inactive; ! = repeats disagree. Unless noted, the call rests on the fitted dose curve; in most records, active means well fitted inhibition curve with a large enough effect; inconclusive means small, poorly fitted or top-dose-only effect, or another doubt; inactive means no such curve, though single readings can be large or run the other way.

Cc1ccc(/C=N/NC(=O)C(O)c2ccccc2)o1 (stereo not drawn)	none
Oc1c(-c2cc(-c3ccco3)[nH]n2)ccc2ccccc12	Shiga inhibitor 148.7, CHX counter 47.9
CC(C)S(=O)(=O)c1csc(NC(=O)Nc2ccc(Cl)cc2)c1	Pf growth 96h 10µM, Pf growth 48h inconclusive
CC(=O)Nc1ccc(CCc2nc3ccccc3[nH]2)cc1	Pf growth 96h inconclusive
CC(C)(C)n1nnnc1C(c1ccccn1)N(Cc1ccccc1)Cc1ccc(Cl)cc1 (stereo not drawn)	Pf growth 96h 1.5µM, Pf growth 48h 12µM
CCN(CC(=O)Nc1ccc(NC(C)=O)cc1)C(=O)CSc1ncnc2sc(C)c(C)c12	none (no result: Shiga inhibitor, LmPK inh, CHX counter)
COc1ccccc1OCc1ccc(C(=O)N(C)C)o1	Pf growth 48h inconclusive, CHX counter 25
Cc1cc2c(cc(C(=O)O)n2C)s1	none (no result: Pf growth 48h)
CC(=O)c1ccc(OCCCC(=O)N2CCN(S(=O)(=O)c3ccc(C(C)C)cc3)CC2)cc1	Pf growth 96h 5.22µM, Pf growth 48h 9.28µM (no result: Shiga inhibitor, LmPK inh, CHX counter)
COC(=O)c1sc2nc(CN3CCN(c4ccc(OC)cc4)CC3)[nH]c(=O)c2c1C	Pf growth 96h inconclusive
CC1(C)CN=C(N2CCN(C3=NCC(C)(C)S3)CC2)S1	none
O=C(/C=C/Nc1cccc(C(F)(F)F)c1)c1ccco1	Shiga inhibitor 80.5, CHX counter 39.3
CCOC(=O)C1=C(C)NC2=C(C(=O)CC(c3cccs3)C2)C1c1cccs1 (stereo not drawn)	Pf growth 96h inconclusive, Pf growth 48h 4.1µM
CCOC(=O)c1c(C)n(C)c2ccc(OC)c(NC(=O)CN3CCN(C4CCCCC4)CC3)c12	Pf growth 48h inconclusive (no result: Pf growth 96h)
COCCNC(=O)Cn1c(=O)n(CCC(=O)NCCc2ccccc2)c(=O)c2ccccc21	none
CCOc1ccc(C2=CSC3=NCCN23)cc1Cl	Pf growth 96h inconclusive, Pf growth 48h inconclusive
CCOC(=O)CSc1nc2c(sc(=S)n2-c2ccccc2OC)c(=O)n1Cc1ccco1	Pf growth 48h inconclusive
CCOC(=O)c1c(C)[nH]c(C(=O)OCc2ccccc2)c1C	Shiga inhibitor 60, CHX counter 87
CC12CC3CC(C)(C1)CC(N)(C3)C2	Pf growth 96h 6.75µM!, Pf growth 48h inconclusive
O=C(CSc1ccc(Cl)cc1)NC(=O)c1ccccc1	none (no result: Shiga inhibitor, LmPK inh, CHX counter)
O=C(CCC(=O)N1CCc2ccccc2C1)NCCc1ccc(Cl)cc1	Pf growth 96h inconclusive
COc1cccc(-c2csc(NC(=O)Oc3ccccc3)n2)c1	Shiga inhibitor 137.1, CHX counter 47.6
Cc1ccc(C(=O)NCCC(=O)N2CCOCC2)cc1	Shiga inhibitor 85.4, CHX counter 50.1
COC(=O)Cc1c(C)c2ccc(OC3CCCCC3=O)cc2oc1=O (stereo not drawn)	Shiga inhibitor 29.9, CHX counter 38.5
CCC(OC(=O)CN1C(=O)C(=O)c2ccccc21)C(=O)Nc1ccccc1OC (stereo not drawn)	Pf growth 96h inconclusive
CCCn1c(SCC(=O)Nc2ccc3c(c2)CCC3)n[nH]c1=O	none
C=CCC(O)[C@H](Cc1cnc2ccccc2c1)[C@H](/C=C/CCCC)c1ccccc1 (stereo partly drawn)	none (no result: Pf growth 96h, Pf growth 48h, LmPK inh)
Cc1c(C)c2c(c(C)c1OC(=O)c1cccnc1)CC[C@@](C)(CCC[C@H](C)CCC[C@H](C)CCCC(C)C)O2	none (no result: LmPK inh)
CC1CCCC(C)N1CC(C)(C)NS(=O)(=O)c1ccc(Cl)cc1 (stereo not drawn)	none (no result: Pf growth 48h)
OCCC1CN(Cc2c(F)cccc2Cl)CCN1C1CCCC1 (stereo not drawn)	Pf growth 96h 13.1µM
CC(=O)Nc1nc2n(n1)C(c1ccccc1)C=C(c1ccccc1)N2 (stereo not drawn)	Pf growth 96h 5.22µM
COc1ccc(C(=O)CC(=O)C(=O)Nc2ccc(C)c(Cl)c2)cc1	CHX counter 23 (no result: Pf growth 48h)
COc1cccc(-c2ccc(NC(=O)C3CCCN(Cc4cnc(C)n4C)C3)cc2)c1 (stereo not drawn)	Pf growth 48h inconclusive
CCOc1ccc(NC(=O)CSc2nccn2Cc2ccco2)cc1	Shiga inhibitor 41, Pf growth 48h inconclusive, CHX counter 31
O=C(CCNC(=O)C1CCN(S(=O)(=O)c2ccc(F)cc2)CC1)NCc1ccncc1	none
Cc1ccc(Nc2c([N+](=O)[O-])c(=O)oc3ccccc23)cc1	Pf growth 96h inconclusive, Pf growth 48h inconclusive
O=C(NCc1ccc2c(c1)OCO2)Nc1ccc2ccccc2c1	none
O=C(O)COc1ccc(NC(=O)c2ccc3c(c2)C(=O)N(C2CCCCC2)C3=O)cc1	Pf growth 48h inconclusive
CCOC(=O)CSc1nc(-c2ccccc2)ns1	none
Cc1oc2c(CN3CCCCC3C)c(O)ccc2c(=O)c1-c1ccc(Br)cc1 (stereo not drawn)	Pf growth 96h 13µM, Pf growth 48h 13µM
COc1ccc(-c2cc(-c3ccc(Cl)cc3)c(C#N)c(SCC(=O)O)n2)cc1	Pf growth 96h inconclusive
NC1=NC[C@H](Cc2ccccc2)N1CCc1cccc(F)c1	Pf growth 96h 3.7µM, Pf growth 48h 5.9µM
COCc1cc(=O)[nH]c2cc(NC(=O)C3CC3)c(C)cc12	none
C(=C/c1nccc2c1[nH]c1ccccc12)/c1ccc2c(c1)OCO2	Shiga inhibitor 39.6, Pf growth 48h 2.94µM
O=C(C1CCCCC1)N1CCC(c2nc3ccccc3[nH]2)CC1	Pf growth 96h 9.3µM
O=C(Nc1ccccc1F)c1cnccn1	Pf growth 96h inconclusive, Shiga inhibitor 53, CHX counter 18
CCCCc1nnc(NC(=O)COC)s1	none
Cc1ccc(N2CCN(S(=O)(=O)c3ccc4oc(=O)ccc4c3)CC2)cc1Cl	none
CCn1c(-c2cc(-c3ccc(C)cc3)nc3ccccc23)n[nH]c1=S	Pf growth 96h 16.5µM, Pf growth 48h inconclusive, CHX counter 16.5
Cc1ccc(NC(=O)c2ccc(-c3nn(C)c(=O)c4ccccc34)cc2)c(C)c1	Pf growth 96h 6.6µM (no result: Pf growth 48h)
Cc1ccc(-c2nc(C(=O)NCCCN3CCOCC3)cc3c2[nH]c2ccccc23)cc1	Pf growth 96h 6.6µM, Pf growth 48h 5.9µM
O=C(O)C1CCCCC1C(=O)NCc1ccc2c(c1)OCO2 (stereo not drawn)	Pf growth 96h inconclusive
CC(C)NC(=O)C(c1ccc(F)cc1)N(C(=O)CCC(=O)Nc1ccccn1)C1CCCC1 (stereo not drawn)	none
CCc1ccc2oc(-c3cc(N)ccc3O)nc2c1	Pf growth 96h inconclusive, LmPK inh inconclusive, CHX counter 18
COc1cc(S(=O)(=O)N2CCCCC2)ccc1NC(=O)c1ccc(F)cc1	Pf growth 96h 10.4µM
O=C(NC1CCCCC1)c1c(O)nc2sccn2c1=O	Pf growth 96h 10µM, Pf growth 48h 10µM (no result: Shiga inhibitor, LmPK inh, CHX counter)

Assay outcomes (PubChem)
